Assay results reported in PubChem BioAssay (NCI).
This is part of a sample that, as a whole, favours compounds with a hit. Of some 79,000 tested, about 15% had one in any assay. A number with no mark means an inactive call. Activity calls are given as the source filed them. No stated cut-off is given here; in the data, active means growth inhibition above about 70%; inactive means the rest.

Assays:
[1] = NCI Yeast Anticancer Drug Screen. Data for the rad50 strain (AID 155);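 further: 0% = growth of vehicle-only cultures of the same strain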; conditions: S. cerevisiae rad50 strain growth inhibition; at 50.0 µM; active compounds read high
Summary of the method: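 Genetically altered yeast (DNA repair pathway); compound treatment; growth inhibition vs vehicle ctrl.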

[2] = NCI Yeast Anticancer Drug Screen. Data for the mec2-1 strain (AID 157); conditions: S. cerevisiae mec2-1 strain, at 50.0 µM, active compounds read high
Summary of the method: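 Growth inhibition is read against vehicle-treated controls after compound exposure of the mec2-1 yeast strain, which is defective in DNA damage repair or cell cycle control.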

[3] = NCI Yeast Anticancer Drug Screen. Data for the sgs1 mgt1 strain (AID 161);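 further: 0% = growth of cultures given vehicle only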; conditions: S. cerevisiae sgs1 mgt1 strain, at 50.0 µM, active compounds read high
Summary of the method: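 Compounds are added to genetically altered yeast, and growth is compared with cultures given vehicle alone to give percent inhibition.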

[4] = NCI Yeast Anticancer Drug Screen. Data for the cln2 rad14 strain (AID 165);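 further: 0% = growth equal to vehicle treated cultures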; conditions: S. cerevisiae cln2 rad14 strain, at 50.0 µM, active compounds read high
Summary of the method: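 Growth inhibition, relative to vehicle-treated controls, is the read-out. The test organism is a yeast strain with defined genetic alterations, cln2 rad14.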

[5] = NCI Yeast Anticancer Drug Screen. Data for the bub3 strain (AID 167); conditions: S. cerevisiae bub3 mutant strain, at 50.0 µM, active compounds read high
Summary of the method: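 Yeast carrying a defined mutation is treated with each compound, and growth is compared with that of vehicle-exposed cells to give inhibition.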

[6] = NCI Yeast Anticancer Drug Screen. Data for the mlh1 rad18 strain (AID 175); conditions: S. cerevisiae mlh1 rad18 strain growth inhibition; at 50.0 µM; active compounds read high
Summary of the method: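 Cells of a genetically altered yeast strain, deficient in DNA damage repair, were treated with compound. Their growth was then compared with that of vehicle-treated cultures to give inhibition.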

Row | SMILES | growth inhibition [1] | growth inhibition [2] | growth inhibition [3] | growth inhibition [4] | growth inhibition [5] | growth inhibition [6]
1 | CCc1nnc2ncccn12 | -1.15% | -10.9% | 4.25% | -5.95% | 10.4% | -2.9%
2 | CC1(C)C(=NNC(=O)C[N+](C)(C)C)C(C)(C)C1=NNC(=O)C[N+](C)(C)C | -0.4% | -11.9% | -32.9% | -46.4% | -0.15% | -13.5%
3 | CCOC(=O)C1=C(NC(C)(C)C)OCC1=O | -10.7% | -17.9% | -2.2% | 3.1% | -16.6% | 16.1%
4 | Cc1cc(Cl)ccc1NC(=O)CCCC(=O)C1CCC/C1=N\NC(=O)CC#N (centres undefined) | -33.2% | 9.7% | -7.25% | 8.95% | 5.7% | -12.3%
5 | O=C(NNc1ccccc1)c1ccc(Cl)cc1Cl | 3.5% | -9.4% | 50% | -0.05% | 50.4% | 34.9%
6 | COc1cccc(NC(=O)Nc2ccccc2Cl)c1 | -13.2% | 8.1% | -3.25% | -19.2% | -1.3% | -32.6%
7 | O=C1CCCCCCCCCCC1Br (centres undefined) | 43.2% | 3.15% | 34.4% | 31.9% | 23.3% | 21.4%
8 | C=C1C(=O)OC2CC3(C)C=CC(=O)C(=C)C3CC12 (centres undefined) | 6.75% | 20.6% | 34.4% | 39.9% | 26.8% | 23.4%
9 | CCCCCCCCCCCCCCCCn1/c(=N\N=O)sc2ccccc21 | -9.65% | -17.9% | -8.4% | 11.6% | -0.4% | -0.25%
10 | Nc1nc(=O)n(C2OC(CO)C(O)C2Cl)cc1I (centres undefined) | 10.4% | -3.8% | 1.1% | -5.1% | 7.8% | -0.75%
11 | Fc1ccc(-c2ccc(Br)cc2)cc1 | 3.95% | 3.4% | 2.05% | -44% | 17% | -3.65%
12 | Cc1ccc(C(C)C)c(OC2OC(C(=O)O)C(O)C(O)C2O)c1 (centres undefined) | 5.95% | 13.9% | -9% | -33.7% | 10.9% | -10.4%
13 | CSc1nc2c(c(=O)n1C)N=C(c1ccccc1)[C@H](C(CC(=O)c1ccccc1)c1ccccc1)C(c1ccccc1)N2 (some centres undefined) | 46.6% | 43.9% | 41.1% | 24.2% | 14.6% | 11.8%
14 | CCC(O)(Cc1ccccc1)C(C(=O)O)c1ccccc1 (centres undefined) | -32% | -31.1% | 4.6% | 4.9% | -28.1% | -26%
15 | CC1(C)COC(c2ccccc2Cl)OC1 | 20.1% | 9% | -0.45% | -24.6% | 0.7% | 18.6%
16 | O=C(NNC(=O)c1ccccc1F)c1ccc2ccccc2c1 | -15.3% | -13.3% | -8.75% | -2.5% | -2.1% | -6.55%
17 | COc1ccc(/C=C2/C(=O)N(C(=O)c3ccc(Cl)cc3)N=C2C)cc1OC | -18.7% | -36.9% | -32.6% | -3.55% | -17.1% | -35.5%
18 | CC(O)C1CCCCN1 (centres undefined) | 2.6% | -1.1% | -8.85% | 10.4% | 14.2% | -0.9%
19 | CN(C=O)c1ccc2c(c1)C(=O)c1ccccc1-2 | 11.7% | 2.1% | 0.1% | 4.2% | -0.3% | 9.55%
20 | O=C(CC1C(=O)Nc2ccccc2S1(=O)=O)Nc1cc(Cl)ccc1Cl (centres undefined) | 0.15% | -30.8% | 7.25% | 15.1% | 4.5% | -12.3%

Row | SMILES | growth inhibition [1] | growth inhibition [2] | growth inhibition [3] | growth inhibition [4] | growth inhibition [5] | growth inhibition [6]
21 | CN(C)S(=O)(=O)Cc1ccccc1 | 7.95% | -6.65% | -6.65% | -73.5% | 6.75% | -7.1%
22 | CN1CCC(O)(C#N)CC1 | -5.55% | 2% | -13.6% | -42.6% | 10.1% | -2.85%
23 | CN(C)/C=C/c1ccnc2c1C(=O)c1ccccc1C2=O | 83.7% (active) | 90.5% (active) | 73.3% (active) | 67.8% | 75.5% (active) | 92.7% (active)
24 | CCC[n+]1ccc(CCS(=O)(=O)c2ccc(N)cc2)cc1 | 6.15% | -6.55% | 1.9% | -6% | 21.4% | -16.7%
25 | Nc1[nH]c(=S)[nH]c(=O)c1N=O | -2.75% | -2.55% | -5.75% | -14.7% | -4.1% | 3.95%
26 | Cc1cc2nc(N)n[n+]([O-])c2cc1C | 8.4% | 7.35% | 2% | -6.25% | 1% | -24.9%
27 | Cc1ccccc1NC(=O)NNc1ccccc1 | 17% | -0.65% | 7.35% | 10.7% | -2.9% | 3.85%
28 | COC1=C(O)C(=O)N(C)C(=O)C1 | 20.4% | 9.35% | 29.2% | 0.75% | -14.7% | 10.8%
29 | CN1C2CCC1CC(OC(c1ccccc1)c1ccccc1)C2 (centres undefined) | 11.1% | 4.05% | -15.4% | 0.25% | 2.7% | 5.1%
30 | CNc1nc2c(C)ccc3nc(N(C)C)nc-3c2n1C | 0.6% | -22.2% | 4.4% | 16.4% | 20.1% | 14.8%
31 | CCOC(=O)C(=O)Nc1ccccc1CC | -3% | 2.9% | -12.3% | -33.5% | 11.2% | -3.35%
32 | Cc1nn(C23CC4CC(CC(C4)C2)C3)c(C(Cl)Cl)c1Cl | -4.4% | -7.95% | 2.7% | -8.75% | 2.05% | 4.7%
33 | Nc1nc(CCC(=O)Nc2cccc(C(F)(F)F)c2)cc(-c2cccc3ccccc23)n1 | -15.2% | 17.4% | 29.1% | 0.8% | 23.1% | 2.3%
34 | Oc1ccc2cc(O)ccc2c1 | -5.45% | -25.6% | -1.7% | -7.8% | -20.4% | -5.85%
35 | O=C1Nc2ccccc2/C1=N\[O-].O=C1Nc2ccccc2/C1=N\[O-].[Cu+2] | -10.2% | -5.5% | -30.5% | -0.3% | -23.4% | -21.1%
36 | COc1ccc(C2c3cc4c(cc3OC(C)(OC)C2C)OCO4)c(OC)c1OC (centres undefined) | -1.5% | 5.8% | -4.75% | -19% | -3.6% | 22.1%
37 | Cn1cnc2ncnc(Nc3ccc(Cl)cc3)c21 | 5.25% | -16% | 4% | -24.2% | 10% | -6.1%
38 | O=C1NC(=O)/C(=C/CCCO)N1 | 2.85% | -5.3% | -10.4% | -8.95% | -0.25% | -6.6%
39 | O=[N+]([O-])c1ccc(-c2noc(-c3ccccc3)c2C2=NCCN2)cc1 | -9.85% | -6% | 5.25% | 4.75% | 7.8% | 7.6%
